EPAC1 agonist = agonists of human EPAC1; O95398; EPAC1 agonist qHTS, biochemical assay; response scale: 100% = response to 6.5 mM cAMP; Potency, µM (top dose mostly 154 µM), hits mostly activators; actives 0.073% (n = 360,000); AID 720707; also: nearly all actives have a fitted effect of over 60% in size
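Nucleotide exchange by EPAC1 (100 nM) on Rap1B–BODIPY-GDP (250 nM) in the presence of 50 uM GDP is tracked fluorescently at 480/540 nm over 30 min. Signals are normalized to a 6.5 mM cAMP control.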
EPAC2 antag = EPAC2 (human) antagonism. Potency, µM (doses to about 114 µM), actives largely listed as inhibitors. actives 0.18% (n = 360,000). Q8WZA2. EPAC2 GEF exchange of Rap1B-BODIPY-GDP, fluorescence; also: nearly all actives have a fitted effect of over 45% in size
Target sequence (Q8WZA2 whole entry, looked up): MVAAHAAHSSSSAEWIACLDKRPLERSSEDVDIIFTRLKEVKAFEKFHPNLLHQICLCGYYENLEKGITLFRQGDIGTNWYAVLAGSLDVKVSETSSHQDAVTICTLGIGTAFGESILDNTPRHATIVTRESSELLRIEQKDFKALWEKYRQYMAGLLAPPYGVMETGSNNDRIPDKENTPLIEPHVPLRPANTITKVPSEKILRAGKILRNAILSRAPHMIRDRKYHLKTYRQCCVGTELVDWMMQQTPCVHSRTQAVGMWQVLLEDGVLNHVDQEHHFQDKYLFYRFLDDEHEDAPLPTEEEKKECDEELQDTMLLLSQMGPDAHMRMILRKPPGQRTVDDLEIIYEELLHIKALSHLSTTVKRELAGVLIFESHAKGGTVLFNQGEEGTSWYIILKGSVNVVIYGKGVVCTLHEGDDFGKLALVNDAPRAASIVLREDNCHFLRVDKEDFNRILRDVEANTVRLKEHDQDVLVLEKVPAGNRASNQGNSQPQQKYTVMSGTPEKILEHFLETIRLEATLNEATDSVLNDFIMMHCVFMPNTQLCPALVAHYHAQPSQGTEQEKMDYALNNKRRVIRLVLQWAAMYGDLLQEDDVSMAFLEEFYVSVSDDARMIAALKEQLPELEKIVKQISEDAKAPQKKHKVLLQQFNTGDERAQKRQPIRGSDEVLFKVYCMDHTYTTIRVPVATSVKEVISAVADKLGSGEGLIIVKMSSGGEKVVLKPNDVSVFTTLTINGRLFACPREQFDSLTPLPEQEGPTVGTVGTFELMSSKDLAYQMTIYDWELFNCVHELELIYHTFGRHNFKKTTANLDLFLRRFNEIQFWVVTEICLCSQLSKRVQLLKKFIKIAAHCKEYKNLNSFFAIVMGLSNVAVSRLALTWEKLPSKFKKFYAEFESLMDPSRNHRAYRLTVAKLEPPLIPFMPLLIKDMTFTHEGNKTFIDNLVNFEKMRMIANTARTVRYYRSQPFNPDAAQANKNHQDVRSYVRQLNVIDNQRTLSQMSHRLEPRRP
EPAC1 antag = EPAC1 (human) antagonism; O95398; EPAC1 GEF assay, Rap1b-BODIPY-GDP exchange fluorescence; Potency, µM (top dose mostly 115 µM), hits mostly inhibitors; actives 0.14% (n = 360,000); AID 720709; also: nearly all actives have a fitted effect of over 50% in size
EPAC2 ag = agonists of human EPAC2 (RAPGEF4); Q8WZA2; EPAC2 activation, biochemical qHTS; response scale: 100% = 6.5 mM cAMP response; Potency, µM (titrated, usually from 154 µM), most hits filed as activators; actives 0.079% (n = 360,000); also: nearly all actives have a fitted effect of over 50% in size
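Each well held 100 nM EPAC2, 250 nM RAP1B-BODIPY-GDP and 50 uM GDP. Fluorescence, read at 5-min intervals to 30 min, was referenced to a 6.5 mM cAMP positive control.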
USP1-UAF1 inh = USP1/UAF1 (human) deubiquitinase inhibition; Potency, µM (titrated, usually from 57.1 µM), actives largely listed as inhibitors; recombinant USP1/UAF1, Ub-Rhodamine cleavage fluorescence; actives 0.23% (n = 390,000); O94782; also: nearly all actives have a fitted effect of over 60% in size
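USP1/UAF1 complex at 1 nM was preincubated with compound for 15 min at room temperature, then Ub-Rho substrate (150nM final) was added. Fluorescence (480/540 nm) was read kinetically, 6 reads every 60 seconds.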
Large screens that a line does not name were inactive. This is a sample that favours compounds with a hit; in the whole collection about 0.44% have one here. Calls follow the shape of the dose curve; as a rule, active = well fitted curve in the direction sought with a large enough effect; inconclusive = small, poorly fitted or top-dose-only effect, or another doubt; inactive = no such curve, though single readings can be large; an effect the other way counts as inactive or inconclusive.

O=C1/C(=C/C=C/c2ccco2)SC(=S)N1NS(=O)(=O)c1ccccc1	EPAC2 antag inconclusive, EPAC1 antag 100µM, USP1-UAF1 inh inconclusive
COc1cccc2c1C(=O)c1c(O)c3c(c(O)c1C2=O)C[C@@](O)(C(=O)CO)C[C@@H]3O[C@H]1C[C@H](N)[C@H](O)[C@H](C)O1	EPAC1 agonist inconclusive, USP1-UAF1 inh 32µM
Cc1cc(-c2ccccc2C(=O)O)on1	none
Oc1ccc(/C=N/NC(=S)Nc2cccnc2)c(O)c1O	EPAC1 antag inconclusive, USP1-UAF1 inh inconclusive
Cc1ccc(-c2ccc(CN3C(CC(C)C)C(=O)N(Cc4cn(CCC5OCCCO5)nn4)CCS3(=O)=O)cc2)cc1 (configuration not stated)	EPAC2 antag inconclusive
C/C(=N\NC(=O)c1cc2ccccc2cc1O)c1cc2ccccc2o1	EPAC1 antag 50µM, USP1-UAF1 inh inconclusive
CSc1ccc(CNC(=O)c2sc3ncnc(N(C)C4CCCCC4)c3c2C)cc1	none (no result: EPAC1 agonist, EPAC2 antag, EPAC1 antag, EPAC2 ag)
NC(=O)C1CCN(c2ccc3c(c2)S(=O)(=O)c2ccccc2C3=O)CC1	USP1-UAF1 inh inconclusive
Cc1ccc(CSC2=NCCN2S(=O)(=O)c2ccc(F)cc2)cc1	EPAC2 antag 50µM, EPAC1 antag inconclusive
COc1ccc2cc(CCC(C)=O)ccc2c1	EPAC2 antag 28µM, USP1-UAF1 inh inconclusive
O=C(N/N=C/c1ccc(-c2ccc(Cl)c(C(=O)O)c2)o1)c1cc2c(ccc3ccccc32)o1	EPAC1 antag 40µM
Cc1ccc(S(=O)(=O)/N=C2/NC(=O)/C(=C/c3cc([N+](=O)[O-])ccc3O)S2)cc1	EPAC1 antag inconclusive, USP1-UAF1 inh 28µM
Cc1ccc(C)c(N(C)C(=O)C2CCN(c3ncnc4c3nc3n4CCCCC3)CC2)c1	none (no result: EPAC1 agonist, EPAC2 antag, EPAC1 antag, EPAC2 ag)
N#Cc1c(-c2cccs2)nc(SCc2ccc(Cl)cc2)[nH]c1=O	EPAC2 antag 50µM, EPAC1 antag 89µM, USP1-UAF1 inh inconclusive
Cc1ccc(C)c(S(=O)(=O)Nc2cc(SCC(=O)O)c(O)c3ccccc23)c1	EPAC1 antag inconclusive, USP1-UAF1 inh inconclusive
COCCN(CCOC)Cc1c(O)ccc2c1O/C(=C\c1ccc(C)o1)C2=O	EPAC1 agonist inconclusive, USP1-UAF1 inh 32µM
CCC(=O)N1CCc2cc(Br)cc(S(=O)(=O)N3CCCC(C(=O)N(C)c4ccc(Br)cc4)C3)c21 (configuration not stated)	none (no result: EPAC1 agonist, EPAC2 antag, EPAC1 antag, EPAC2 ag)
CN1/C(=C/C=N/n2cnnc2)C(C)(C)c2ccccc21	none
Cc1ccc(C(=O)OCC(=O)Nc2cc(Cl)ccc2C#N)o1	none
O=C1c2ccccc2-c2cccc(NS(=O)(=O)c3ccc(C(F)(F)F)cc3)c21	USP1-UAF1 inh 28µM
O=C(CCN1C(=O)/C(=C/c2ccco2)SC1=S)Nc1ccc(C(=O)O)c(O)c1	USP1-UAF1 inh inconclusive
Cc1ccc(NC2C(=O)NC(=O)NC2=O)cc1	EPAC2 antag inconclusive, EPAC1 antag 79µM, USP1-UAF1 inh inconclusive
CCSc1ccc2c(c1)N(CCCN1CCN(C)CC1)c1ccccc1S2	none
COc1ccc(OC)c(NC(=O)c2cn(CC(C)C)c(=O)c3cc(OC)c(OC)cc23)c1	none (no result: EPAC1 agonist, EPAC2 antag, EPAC1 antag, EPAC2 ag)
Cc1cccnc1C1=NOC(Cc2ccccc2)C(=O)N1C (configuration not stated)	none (no result: USP1-UAF1 inh)
COc1ccc2c(c1)CC/C(=C\C=C\c1ccccc1OC)C2=O	USP1-UAF1 inh inconclusive
C=CCOC(=O)C1=C(C)NC(C)=C(C(=O)OCC=C)C1c1ccco1	EPAC2 antag 45µM
CCc1ccc(S(=O)(=O)Nc2cc(SCC(=O)O)c(O)c3ccccc23)cc1	EPAC1 agonist inconclusive, EPAC2 antag inconclusive, EPAC1 antag 89µM, USP1-UAF1 inh inconclusive
Nc1ccc2c(S(=O)(=O)O)cccc2c1S(=O)(=O)O	EPAC2 antag 56µM, USP1-UAF1 inh inconclusive
COc1cc(CCc2ccccc2)c(C(=O)O)c(O)c1CC=C(C)C	EPAC2 antag 35µM, EPAC1 antag inconclusive
C=CCn1c(-c2ccc(S(=O)(=O)N3CCOCC3)cc2)csc1=Nc1ccccc1	EPAC2 ag 7.9µM
COc1cc(NCCCCCCN)c2ncccc2c1OC	USP1-UAF1 inh 8.9µM
CCOC(=O)c1c2c(n(-c3ccc(OC)cc3)c1C)C(=O)C(=O)c1ccccc1-2	EPAC2 antag inconclusive, EPAC1 antag 56µM, USP1-UAF1 inh 1.8µM
NC(=O)C1CCN(C2=C(NS(=O)(=O)c3ccccc3)C(=O)c3ccccc3C2=O)CC1	none
O=Cc1ccc(-c2ccccc2C(=O)O)o1	USP1-UAF1 inh inconclusive
Cc1ccc(NC2CNC(=O)NC2=O)cc1C (configuration not stated)	none
O=C1NN(c2ccc(F)c(Cl)c2)C(=O)/C1=C\c1cccc(OC(=O)c2cccs2)c1	EPAC1 antag 35µM, USP1-UAF1 inh inconclusive
COC(=O)c1cc(C(=O)c2ccc(Cl)cc2)n2c(=O)/c(=C\N(C)C)sc12	EPAC2 ag 100µM
Cc1cccc(-c2nc3c(cnn3-c3ccccc3)c(=O)n2-c2ccc(Br)cc2)c1	none (no result: EPAC1 agonist, EPAC2 antag, EPAC1 antag, EPAC2 ag)
O=C(O)c1ccc(N/N=C/c2c(F)cccc2Cl)cc1	EPAC2 antag 40µM
CCCNC(=O)C1CCC(Cn2c(=O)c3sccc3n(CC(=O)Nc3ccccc3C)c2=O)CC1 (configuration not stated)	none (no result: EPAC1 agonist, EPAC2 antag, EPAC1 antag, EPAC2 ag)
O=C(O)c1ccccc1-c1c2cc(I)c(=O)c(I)c-2oc2c(I)c(O)c(I)cc12	EPAC1 agonist 28µM, EPAC2 ag 100µM, USP1-UAF1 inh 22µM
COc1cc(/C=C2\SC(=O)N(CC(=O)Nc3cccc(C)c3)C2=O)cc([N+](=O)[O-])c1O	EPAC2 antag 50µM, EPAC1 antag inconclusive
CCOc1ccc(S(=O)(=O)Nc2cc(SCC(=O)O)c(O)c3ccccc23)cc1	EPAC1 antag 89µM, USP1-UAF1 inh 25µM
CCOC(=O)c1cc2n(c1/N=C/N(C)C)-c1ccccc1C2=O	EPAC1 agonist 100µM, EPAC2 ag 100µM, USP1-UAF1 inh 25µM
CC1CCN(c2ccc3c(c2)S(=O)(=O)c2ccccc2C3=O)CC1	EPAC1 agonist 89µM, USP1-UAF1 inh inconclusive
CN(C)c1ccc(/C=C2\CCC/C(=C\c3ccccc3)C2=O)cc1	EPAC2 ag inconclusive, USP1-UAF1 inh 32µM
COc1ccc(CN2CCCN(CC(=O)Nc3cc(C)ccc3C)S2(=O)=O)cc1	none (no result: EPAC1 agonist, EPAC2 antag, EPAC1 antag, EPAC2 ag)
COc1ccc(N2CCN(C(=O)CCc3c(C)nn(-c4ccc(N5CCCC5)nn4)c3C)CC2)cc1	none (no result: EPAC1 agonist, EPAC2 antag, EPAC1 antag, EPAC2 ag)
CC(C)c1ccc(NC(=O)Cn2c(=O)oc3cc(S(=O)(=O)N4CCCC4)ccc32)cc1	none (no result: EPAC1 agonist, EPAC2 antag, EPAC1 antag, EPAC2 ag)
CCCCNc1nc(Oc2ccc(=O)n(C)n2)nc(N(C)C)n1	none (no result: EPAC1 agonist, EPAC2 antag, EPAC1 antag, EPAC2 ag)
Cc1ccc(-n2c(SCc3nc(-c4ccccc4C)no3)nnc2-c2ccncc2)cc1C	none (no result: EPAC1 agonist, EPAC2 antag, EPAC1 antag, EPAC2 ag)
N#Cc1cccc(NC(=O)CSc2ccc3c4c(cccc24)C(=O)c2ccccc2-3)c1	EPAC1 agonist inconclusive, EPAC2 ag inconclusive

Screening data: PubChem BioAssay, National Center for Advancing Translational Sciences (NCATS)
